# Compound activity: PubChem BioAssay, National Center for Advancing Translational Sciences (NCATS)
# Mm-Cpn inhibitor = M. maripaludis TRiC chaperonin inhibition. purified Mm-Cpn ATPase, ADP Transcreener TR-FRET. Potency, µM (highest dose often 76.9 µM), usual class: inhibitors. 330,000 tested, 0.031% active. AID 504842; note: nearly all actives have a fitted effect of over 80% in size
#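 Quantitative HTS used 25 nM Mm-CPN and 10 uM ATP in magnesium/KCl Tris buffer, pH 7.4, with 1 mM DTT. Hydrolysis ran 30 min at 37°C; ADP was read by HTRF.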
# p53 reactivation = re-activators of mutant p53 | H1299 p53-A138V BP100-luciferase reporter, luminescence, 24 h | Potency, µM (series often up to 92.2 µM), actives largely listed as activators | 320,000 tested, 0.063% active | AID 504706; note: nearly all actives have a fitted effect of over 45% in size
#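 H1299 (p53-null), stable ts p53-A138V + BP100-Luc; 1000 cells/well, Opti-MEM/10% FBS; cpd 4 pt, 1:5; 24 h, 37 deg C, 5% CO2; detection reagent 10 min RT; luminescence.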
# ALOX12 inh = ALOX12 (human) lipoxygenase inhibition; purified 12hLO, xylenol orange hydroperoxide absorbance; Potency, µM (series often up to 108 µM), hits mostly inhibitors; 580,000 tested, 1.1% active; AID 1671190
#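 Purified human 12hLO (150 nM final) in 25 mM Hepes, 0.01% Triton X-100, pH 7.0 was preincubated 15 min at room temperature with compound. Then 40 uM arachidonic acid was added, 30 min. Hydroperoxide was read by Fe-XO absorbance ratio 573/405 nm.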
# S-ASM inh = inhibitors of human secretory acid sphingomyelinase | P17405 | placental ASM, HMU-PC fluorogenic substrate, 60 min | Potency, µM (series often up to 57.5 µM), most hits filed as inhibitors | 340,000 tested, 0.006% active
# Target sequence (P17405 47-631 limits assumed): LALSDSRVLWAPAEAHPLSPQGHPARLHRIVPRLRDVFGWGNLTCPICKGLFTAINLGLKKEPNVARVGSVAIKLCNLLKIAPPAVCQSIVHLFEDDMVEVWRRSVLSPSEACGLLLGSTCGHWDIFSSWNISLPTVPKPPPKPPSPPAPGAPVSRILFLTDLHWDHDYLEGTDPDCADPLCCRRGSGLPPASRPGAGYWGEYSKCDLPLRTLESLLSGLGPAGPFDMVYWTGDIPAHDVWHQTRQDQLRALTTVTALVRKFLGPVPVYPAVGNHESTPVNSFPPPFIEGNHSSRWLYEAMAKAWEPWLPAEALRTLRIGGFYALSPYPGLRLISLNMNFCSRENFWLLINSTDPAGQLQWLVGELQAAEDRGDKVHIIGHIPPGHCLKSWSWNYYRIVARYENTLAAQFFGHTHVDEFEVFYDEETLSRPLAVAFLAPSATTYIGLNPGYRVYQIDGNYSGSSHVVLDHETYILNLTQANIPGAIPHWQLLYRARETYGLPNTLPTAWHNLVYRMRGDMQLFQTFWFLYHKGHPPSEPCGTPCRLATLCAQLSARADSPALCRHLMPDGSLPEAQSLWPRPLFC
#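 qHTS format. ASM enzyme prepared from human placenta hydrolyses the fluorogenic substrate HMU-PC0 (9 uM final) over 60 min at 37 °C after a 10 min compound preincubation.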
# CCT modulator = cytosolic chaperonin activity modulation; activity change, % (test concentration not listed), hits read low; purified chaperonin ATPase assay, HTRF ADP detection, 30 min; AID 651819; 360,000 tested, 0.3% active; in the data active = activity change below about -30%
#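 TRiC (40 or 20 nM final, by batch activity) in 30 mM Tris pH 7.4, 100 mM KCl, 5 mM MgCl2, 1 mM DTT was treated with compound at 76 uM single dose, then 10 uM ATP, 30 min at 37 °C. ADP was read by HTRF Transcreener.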
# PINK1 modulator = modulators of PINK1 expression; PINK1 immunofluorescence, high-content cytometry, 24 h; Potency, µM (doses to about 76.6 µM), usual class: activators; 410,000 tested, 0.2% active; AID 624263; active = well fitted activation curve with a large enough effect; inconclusive = small, poorly fitted or top-dose-only effect; cell line not stated here; note: nearly all actives have a fitted effect of over 65% in size
#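 Stable cell line treated 24 h with compounds at 5 concentrations (CCCP controls), then fixed and immunostained for PINK1 plus nuclear and cell stains; PINK1 immunofluorescence quantified by laser-scanning microplate cytometry.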
# Hits are given with their value; 0 = inactive; ? = inconclusive; - = no result shown. Rows were chosen to be rich in hits. Some 1.4% of all compounds tested hit in one or more screens of this group. Unless noted, calls come from the whole dose curve; as a rule, active = well fitted curve in the direction sought with a large enough effect; inconclusive = small, poorly fitted or top-dose-only effect, or another doubt; inactive = no such curve, though single readings can be large; an effect the other way counts as inactive or inconclusive.
SMILES,Mm-Cpn inhibitor,p53 reactivation,ALOX12 inh,S-ASM inh,CCT modulator,PINK1 modulator
CN(C)c1ccc(/C=C2\C(=O)NC(=O)N(CCc3ccc(F)cc3)C2=O)cc1,0,0,16µM,0,0,0
CC(C)COc1ccc(Cc2c(O)[nH]c(=S)[nH]c2=O)cc1,0,?,8.9µM,0,0,0
O=c1[nH]c(O)c(/C=C2\C=Nc3ccc(OCc4ccccc4)cc32)c(=O)[nH]1,0,-,0,0,0,32µM
Cc1nc(-c2ccccc2)cc([C@H]2CN3CC[C@H]2C[C@@H]3CNC(=O)NC(C)C)n1,-,-,25µM,-,-,-
CC(N)Cc1ccc2oc3ccccc3c2c1 (stereo not drawn),-,-,0,-,-,-
CN(C)c1ccc(/C=C/C=C/c2sc3ccccc3[n+]2C)cc1,?,0,?,0,0,5µM
CN1Cc2ccccc2-n2ccnc2C12CCN(C(=O)c1cccc(C(F)(F)F)c1)CC2,-,-,0,-,-,-
Cc1cc(C)cc(OCCOc2cccc(C=C3C(=O)NC(=O)NC3=O)c2)c1,0,-,13µM,0,0,0
Cc1ccc(C(=O)Nc2cccc3cnccc23)cc1S(=O)(=O)N1CCCCC1,-,-,0,-,-,-
Cc1cc(Cc2c(O)[nH]c(=S)[nH]c2=O)ccc1OC(C)C,0,0,20µM,0,0,0
CC(Cc1ccccc1)N(C)C (stereo not drawn),-,-,0,-,-,-
CC[n+]1c(/C=C/C=C/c2ccc(N(C)C)cc2)sc2ccccc21,?,0,?,0,0,0
CN1C(=O)C(=Cc2ccccc2OCCOc2ccc([N+](=O)[O-])cc2)C(=O)N(C)C1=O,0,0,?,0,0,0
Cc1nc(-c2ccccc2)cc([C@H]2CN3CC[C@H]2C[C@@H]3CNC(=O)C2CCC2)n1,-,-,0,-,-,-
C=CCn1c(O)c(Cc2ccc(OCC)cc2)c(=O)[nH]c1=O,0,0,0,0,0,0
COCCN1C(=O)NC(=O)/C(=C\c2ccc(F)cc2)C1=O,0,0,0,0,0,0
ClCCN(CCCl)c1ccc(/C=C/c2ccnc3ccccc23)cc1,-,-,-,-,-,0
COc1ccc(C(=O)OC2CC[C@@]3(C)C4CCC5[C@]6(O)C[C@H](O)[C@@]7(O)C(CN8CC(C)CCC8[C@@]7(C)O)[C@]6(O)C[C@@]53O[C@]24O)cc1OC (stereo partly drawn),-,-,0,-,-,-
C#C[C@H]1CN2CC[C@H]1C[C@@H]2CNCc1ccc(C(F)(F)F)cc1,-,-,0,-,-,-
N#Cc1cccc(-c2ccc(=O)n3c2[C@@H]2C[C@@H](CN(C(=O)NC4CCCCC4)C2)C3)c1,-,-,0,-,-,-
CC(=O)Nc1ccc2n(c1=O)C[C@H]1C[C@@H]2CN(C(=O)c2ccccn2)C1,-,-,0,-,-,-
COc1ccc(-n2cc(C3=CCN(CCN4CCOCC4)CC3)cn2)cc1,-,-,0,-,-,-
COc1ccc(N2C(=O)NC(=O)/C(=C/c3ccc([N+](=O)[O-])s3)C2=O)cc1,0,0,0,0,0,0
Cc1nc(-c2cccs2)cc([C@H]2CN3CC[C@H]2C[C@@H]3CO)n1,-,-,0,-,-,-
CN(C)c1ccc(/C=C/c2cc[n+](C)c3ccccc23)cc1,?,0,?,0,0,25µM
SMILES,Mm-Cpn inhibitor,p53 reactivation,ALOX12 inh,S-ASM inh,CCT modulator,PINK1 modulator
COc1cc2c(cc1OCc1ccccc1)N(C(=O)c1cccc(N(C)C)c1)CC21CCN(C)CC1,-,-,0,-,-,-
COc1ccc(CNCCc2ccc3c(c2)OCO3)cc1Br,0,0,0,0,0,0
C=CCN1C(=O)/C(=C/c2cccs2)C(=O)NC1=S,0,0,45µM,0,0,0
COc1ccc(NC(=O)NC[C@H]2C[C@@H]3CCN2C[C@@H]3c2cc(-c3ccccc3Br)nc(C)n2)cc1,-,-,35µM,-,-,-
CN(C)C(CSS(=O)(=O)c1ccccc1)CSS(=O)(=O)c1ccccc1,-,-,0.71µM,-,-,-
Cc1ncc2c(n1)C[C@@H]1CC[C@H]2N1C(=O)c1ccoc1,-,-,0,-,-,-
COc1ccc(N2C(=O)/C(=C/C=C/c3ccccc3[N+](=O)[O-])C(=O)NC2=S)cc1,0,0,11µM,0,0,0
Clc1ccc(Cl)c(-c2ccc(CNC3CN4CCC3CC4)o2)c1 (stereo not drawn),-,-,8.9µM,-,-,-
C=C(C)[C@@H]1CC=C(C=O)CC1,-,-,0,-,-,-
COC1=CC(=O)OC(CCc2ccc3c(c2)OCO3)C1 (stereo not drawn),-,-,0,0,-32,0
CCNC(=O)NC[C@H]1C[C@@H]2CCN1C[C@@H]2c1cc(-c2ccccc2)nn1C,-,-,0,-,-,-
CCC(CC)c1cc([C@H]2CN3CC[C@H]2C[C@@H]3COC(=O)Nc2ccc(C(C)(C)C)cc2)nc(-c2ccncc2)n1,-,-,50µM,-,-,-
O=C1NC(=O)C(=Cc2ccc3ccccc3c2)C(=O)N1,0,0,?,0,0,0
C#CCN(C)C[C@H]1CN2CC[C@H]1C[C@@H]2CNS(=O)(=O)c1ccc(C)cc1,-,-,0,-,-,-
Cc1ccc(OCCOc2cccc(C=C3C(=O)NC(=O)NC3=O)c2)cc1,0,0,32µM,0,0,0
COc1ccc(N2C(=O)NC(=O)/C(=C\c3ccc([N+](=O)[O-])s3)C2=O)cc1,0,0,45µM,0,0,0
CC(Oc1ccccc1)C(=O)NN (stereo not drawn),-,-,0,-,-,-
Oc1ccc(/C=N/NP(=S)(c2ccccc2)c2ccccc2)cc1O,0,0,32µM,0,0,0
O=C1NC(=O)C(=Cc2ccccc2OCCOc2ccc([N+](=O)[O-])cc2)C(=O)N1,0,0,-,0,-32,0
